The record followed here is PubChem BioAssay (NCATS).

A short description of test [1]: qHTS profiling of the MIPE4 collection as inhibitors of Plasmodium falciparum (3D7) proliferation (AID 743344; call rule not given here;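 note: scaled between DMSO vehicle wells and 0.29 µM artemisinin as full inhibition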). The note with it: P. falciparum 3D7 in erythrocytes, SYBR Green DNA fluorescence, 72 h; at 28.5 µM. The essentials:
(§1)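 Parasite DNA was quantified by SYBR Green I fluorescence (ex 485, em 535 nm) after overnight lysis in saponin/Triton buffer at room temperature. Cultures at 0.3% parasitemia and 2.5% hematocrit were first exposed to compound for 72 h at 37 C; signals were normalised to artemisinin (0.29 uM) and vehicle wells.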
On the technique in general: qHTS replaces the single test concentration by a dilution series.

The nature of test [2]: qHTS profiling of the MIPE4 collection as inhibitors of Plasmodium falciparum (DD2) proliferation (AID 743345; call rule not given here). The note with it: P. falciparum Dd2 in erythrocytes, SYBR Green DNA, 72 h; at 28.5 µM. The procedure, abridged:
as §1

Test [3] can be described thus: qHTS profiling of the MIPE4 collection as inhibitors of Plasmodium falciparum (DD2) proliferation (Rep 2) (AID 743346; call rule not given here). The note with it: P. falciparum Dd2 in erythrocytes, SYBR Green DNA, 72 h; at 28.5 µM. The essentials:
as §1

Test [4] can be described thus: qHTS profiling of the MIPE4 collection as inhibitors of Plasmodium falciparum (HB3) proliferation (AID 743347; call rule not given here;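 note: plate controls were DMSO vehicle wells for no effect and artemisinin wells for full effect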). The note with it: P. falciparum HB3 in erythrocytes, SYBR Green DNA, 72 h; at 28.5 µM. The procedure, abridged:
as §1

Test [5] deals with Cytochrome P450 2C9 (Homo sapiens) (UniProt P11712). The test can be described thus: qHTS Assay for Inhibitors and Substrates of Cytochrome P450 2C9 (AID 883). For activity change, negative = inhibition: % is set by controls: 0 for no effect and ±100 for the full control effect. Note: nearly all actives have a fitted effect of over 60% in size. Note: potency is the fitted concentration of half-maximal effect. The essentials:
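A luminogenic readout tracked human CYP2C9 (10nM) converting deoxyluciferin (100uM, at KM) in 25mM KPO4 during 60 min at 37C with regenerated NADPH. Values normalized to 57uM sulphaphenazole as complete inhibition.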

Test [6] addresses Cytochrome P450 3A4 (Homo sapiens) (UniProt P08684). The test can be described thus: qHTS Assay for Inhibitors and Substrates of Cytochrome P450 3A4 (AID 884). For activity change, negative = inhibition: series mostly up to about 57 µM; % is set by controls: 0 for no effect and ±100 for the full control effect. Note: nearly all actives have a fitted effect of over 50% in size. Note: potency is the fitted concentration of half-maximal effect. The essentials:
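Luminescent readout of luciferin produced by CYP3A4 (20 nM) dealkylation of Luciferin-PPXE, 25 uM (its KM). NADPH-driven reaction ran 60 min at RT after 10 min compound preincubation; data scaled to 57 uM ketoconazole as 100% inhibition.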

Test [7] has the same target. Briefly: qHTS Assay for Activators of Cytochrome P450 3A4 (AID 885). Note: nearly all actives have a fitted effect of over 65% in size. The essentials:
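Human CYP3A4 dealkylates Luciferin-PPXE to luciferin, which luciferase detection converts to light. Substrate was at its KM (25uM), buffer 200mM KPO4, reaction 60 min at RT.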

Test [8] has as its target Cytochrome P450 2D6 (Homo sapiens) (UniProt P10635). Briefly: qHTS Assay for Inhibitors and Substrates of Cytochrome P450 2D6 (AID 891).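 Note: luciferin methyl ether substrate demethylated by CYP2D6 with NADPH regeneration; % is set by controls: 0 for no effect and ±100 for the full control effect; nearly all actives have a fitted effect of over 60% in size.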 The procedure, abridged: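 Luminescent read-out of luciferin formed by 5 nM human CYP2D6 demethylating 30 uM Luciferin-ME EGE (Km level) over 60 min at room temperature after NADPH regeneration addition. Data normalized to full inhibition by 1.43 uM quinidine.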

For test [9], the target named is Cytochrome P450 2C19 (Homo sapiens) (UniProt P33261). The test can be described thus: qHTS Assay for Inhibitors and Substrates of Cytochrome P450 2C19 (AID 899). Note: % is set by controls: 0 for no effect and ±100 for the full control effect; nearly all actives have a fitted effect of over 60% in size. The procedure, abridged: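 NADPH-dependent conversion of Luciferin-H EGE (10uM, at KM) by 5nM enzyme in 50mM KPO4, 60 min at 37C following 10 min compound preincubation. Stopped with luciferin detection buffer; luminescence read after 20 min.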

Several values for one entry are separate records, joined by “and”; a condition that tells them apart may be missing. Equal values may be shown once. Results filed as inconclusive are left out. The source holds several records for some structures; these can differ, active in one and inactive in another. Activity calls are given as the source filed them. Unless noted, calls come from the whole dose curve; as a rule, active = well fitted curve in the direction sought with a large enough effect; inconclusive = small, poorly fitted or top-dose-only effect, or another doubt; inactive = no such curve, though single readings can be large; an effect the other way counts as inactive or inconclusive.

Chain of Cytochrome P450 2C9 (Homo sapiens) (P11712 whole entry, looked up): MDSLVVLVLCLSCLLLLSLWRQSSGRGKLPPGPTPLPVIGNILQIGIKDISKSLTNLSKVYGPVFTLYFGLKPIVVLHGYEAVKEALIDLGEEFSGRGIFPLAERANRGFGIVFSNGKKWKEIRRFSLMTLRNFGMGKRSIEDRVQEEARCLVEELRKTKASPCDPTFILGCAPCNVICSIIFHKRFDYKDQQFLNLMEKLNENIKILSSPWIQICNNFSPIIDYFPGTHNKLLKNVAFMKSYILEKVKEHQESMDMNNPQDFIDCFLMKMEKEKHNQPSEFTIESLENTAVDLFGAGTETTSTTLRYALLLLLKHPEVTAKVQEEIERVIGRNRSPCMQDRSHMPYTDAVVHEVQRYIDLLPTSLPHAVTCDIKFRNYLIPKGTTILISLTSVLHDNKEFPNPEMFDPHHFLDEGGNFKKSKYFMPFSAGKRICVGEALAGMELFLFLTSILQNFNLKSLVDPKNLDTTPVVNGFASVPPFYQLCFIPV
Chain of Cytochrome P450 3A4 (Homo sapiens) (P08684 whole entry, looked up): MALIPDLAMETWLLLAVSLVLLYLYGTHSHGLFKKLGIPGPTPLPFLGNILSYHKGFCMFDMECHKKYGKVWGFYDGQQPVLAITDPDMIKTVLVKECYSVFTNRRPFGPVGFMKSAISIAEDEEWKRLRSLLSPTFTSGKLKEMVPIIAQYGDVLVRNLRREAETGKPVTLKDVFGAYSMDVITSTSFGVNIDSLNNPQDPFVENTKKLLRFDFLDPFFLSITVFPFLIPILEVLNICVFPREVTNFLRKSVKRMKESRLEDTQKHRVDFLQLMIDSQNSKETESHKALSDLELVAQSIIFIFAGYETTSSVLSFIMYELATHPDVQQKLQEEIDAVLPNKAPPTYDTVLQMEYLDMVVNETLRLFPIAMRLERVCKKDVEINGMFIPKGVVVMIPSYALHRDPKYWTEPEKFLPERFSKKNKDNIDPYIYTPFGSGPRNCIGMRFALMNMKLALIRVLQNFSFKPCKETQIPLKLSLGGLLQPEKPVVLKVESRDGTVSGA
Chain of Cytochrome P450 2C19 (Homo sapiens) (P33261 whole entry, looked up): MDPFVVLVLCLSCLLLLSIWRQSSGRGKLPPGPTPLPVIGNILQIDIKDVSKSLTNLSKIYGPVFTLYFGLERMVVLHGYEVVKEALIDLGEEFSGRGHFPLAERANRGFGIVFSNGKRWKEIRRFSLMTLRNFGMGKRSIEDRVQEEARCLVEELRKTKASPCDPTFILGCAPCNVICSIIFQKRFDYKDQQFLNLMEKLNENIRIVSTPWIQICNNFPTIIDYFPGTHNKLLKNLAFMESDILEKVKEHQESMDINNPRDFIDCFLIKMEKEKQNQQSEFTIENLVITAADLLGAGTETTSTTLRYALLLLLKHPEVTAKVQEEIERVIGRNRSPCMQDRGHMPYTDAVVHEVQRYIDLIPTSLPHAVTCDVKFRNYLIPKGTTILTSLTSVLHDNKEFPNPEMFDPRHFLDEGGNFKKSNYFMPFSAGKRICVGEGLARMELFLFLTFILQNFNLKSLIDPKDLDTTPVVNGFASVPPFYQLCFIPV
Chain of Cytochrome P450 2D6 (Homo sapiens) (P10635 whole entry, looked up): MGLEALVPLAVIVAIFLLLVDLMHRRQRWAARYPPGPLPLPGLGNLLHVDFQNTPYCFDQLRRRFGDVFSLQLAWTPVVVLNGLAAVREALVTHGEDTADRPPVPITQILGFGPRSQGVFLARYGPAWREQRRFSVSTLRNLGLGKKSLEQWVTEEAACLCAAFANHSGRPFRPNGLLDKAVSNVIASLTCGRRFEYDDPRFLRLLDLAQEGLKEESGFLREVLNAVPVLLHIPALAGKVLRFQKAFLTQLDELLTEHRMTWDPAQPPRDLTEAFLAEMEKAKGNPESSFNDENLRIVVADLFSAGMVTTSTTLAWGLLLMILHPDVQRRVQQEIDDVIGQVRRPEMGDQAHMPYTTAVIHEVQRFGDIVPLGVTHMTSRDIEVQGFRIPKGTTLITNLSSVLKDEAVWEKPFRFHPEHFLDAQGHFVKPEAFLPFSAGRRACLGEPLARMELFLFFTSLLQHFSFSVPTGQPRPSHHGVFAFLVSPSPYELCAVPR

For the molecule `COc1cc(C)c2c(Oc3cccc(C(F)(F)F)c3)c(OC)cc(NCCCC(C)N)c2n1` (stereo not drawn), the parasite growth, % of DMSO control in [1] amounted to 3.66%. Further, the parasite growth remaining, % of DMSO control (lower = more inhibition) in test [2] turned out to be 6.22%. The parasite growth, % of control (lower = inhibition) in test [3] worked out at 16%. In test [4], this molecule had a growth, % of control of 2.71%.

Consider `COC(=O)[C@H](CCSC)NC(=O)C/C=C\[C@@H](C)CO`, for which, in test [5], the Potency entry is “inactive”.

The molecule `CN[C@@H]1[C@@H](O[C@H]2[C@H](O[C@H]3[C@H](O)[C@@H](O)[C@H](N=C(N)N)[C@@H](O)[C@H]3N=C(N)N)O[C@@H](C)[C@]2(O)C=O)O[C@@H](CO)[C@H](O)[C@H]1O` came in with a parasite growth, % of DMSO control in test [1] of 93.9%. In test [2], the parasite growth remaining, % of DMSO control (lower = more inhibition) was found to be 105%. The parasite growth, % of control (lower = inhibition) in [3] was 118%. In [4], this molecule had a growth, % of control of 86.4%.

Consider `COC(=O)NC(/C(C(=O)OC)=C(\C)NCc1ccccc1)c1cccc(C)c1` (stereo not drawn), for which the Potency entry in test [5] was “inactive”. Moreover, the activity change, negative = inhibition in [6] is -22.4% [at 11.4 µM] (inactive).

Regarding `CCOC(=O)N/N=C1/C[C@@H](O)[C@@H](O)[C@@H]2[C@@H]3C(=O)N(c4cccc(Oc5ccccc5)c4)C(=O)[C@H]3CC[C@@H]12`, in test [5], the Potency entry is “inactive”.

As for `Cc1ccc(S(=O)(=O)N[C@H]2COC(=O)C/C=C\[C@@H](C)COC(=O)C/C=C\[C@@H]2C)cc1`, the Potency entry in [5] is “inactive”. Moreover, the Potency in [6] is 3.16 µM (active). The activity change, positive = activation in [7] was -68.8% [at 11.4 µM] (inactive).

`COc1ccc(OC2C=CC(c3ccccc3)OC2CO)cc1` (stereo not drawn): the Potency entry in [5] is “inactive”. The Potency in [6] was 3.98 µM (active). Moreover, the activity change, positive = activation in [7] was -66.9% [at 11.4 µM] (inactive).

Turning to `CC(=O)OC[C@@H]1O[C@@H](O/N=C2/C[C@@H](O)[C@@H](O)[C@@H]3[C@@H]4C(=O)N(C(C)(C)C)C(=O)[C@H]4CC[C@@H]23)[C@H](OC(C)=O)[C@H](OC(C)=O)[C@@H]1OC(C)=O`, the Potency entry in test [5] is “inactive”.

Turning to `CO/N=C\c1ccc(C(=O)N2[C@H](c3ccc(C)cc3)[C@@H](C)CC[C@H]2C(=O)OC)cc1`, the Potency in [5] is 2.51 µM (active); in [6], 3.16 µM (active). Further, the activity change, positive = activation in test [7] was -64.1% [at 11.4 µM] (inactive).

For `C=CC[C@@H]1C=C[C@H](O/N=C2\c3cc(OC)ccc3O[C@H](c3cccc(OC)c3)[C@H]2O)[C@H](CO)O1`, in test [5], the Potency is 0.398 µM (active).

Regarding `O=C1C[C@@H](O)[C@@H](O)[C@H]2[C@@H]3C(=O)N(Cc4ccccc4)C(=O)[C@@H]3CC[C@H]12`, in [5], the Potency entry was “inactive”.

Take `CC1(C)O[C@@H]2[C@H]3OC(C)(C)O[C@]3(COS(N)(=O)=O)OC[C@H]2O1`: the parasite growth, % of DMSO control in test [1] is 103%. The parasite growth remaining, % of DMSO control (lower = more inhibition) in test [2] stood at 93.9%. Moreover, the parasite growth, % of control (lower = inhibition) in test [3] turned out to be 101%. Besides, the growth, % of control in test [4] was 59.9%.

On to `CCOC(=O)[C@]1(C(NC(=O)OC)c2cccc(F)c2)CCCC1=O` (stereo partly drawn), for which, in test [5], the Potency entry was “inactive”. For the same molecule, the activity change, negative = inhibition in [6] is -16.9% [at 11.4 µM] (inactive).

As to `CC(C)(C)OC(=O)N[C@@H](Cc1ccc(O[S+](=O)([O-])c2cccc3cnccc23)cc1)C(=O)Nc1ccc(-c2ccccc2)cc1`, the parasite growth, % of DMSO control in test [1] is 5.81%. Further, the parasite growth remaining, % of DMSO control (lower = more inhibition) in test [2] is 8.82%. Besides, the parasite growth, % of control (lower = inhibition) in [3] amounted to 13.9%. Also, the growth, % of control in test [4] was 4.11%.

For the molecule `COc1ccc(C#CC2C=CC(OC(C)=O)C(COC(C)=O)O2)cc1` (stereo not drawn), the Potency result in test [5], in test [8] and in test [9] was “inactive” in each case. Besides, in test [6], the Potency was 2.51 µM (active). Besides, the activity change, negative = inhibition in [6] was -3.53% [at 11.4 µM] (inactive). Moreover, in [7], the activity change, positive = activation is -88.8% [at 11.4 µM] (inactive).

In test [1], `C[C@H]1CCN(C(=O)CC#N)C[C@H]1N(C)c1ncnc2[nH]ccc12` came in with a parasite growth, % of DMSO control of 69.9%. The parasite growth remaining, % of DMSO control (lower = more inhibition) in test [2] stood at 98.8%. Besides, the parasite growth, % of control (lower = inhibition) in test [3] is 51.2%. This molecule returned a growth, % of control in [4] of 114%.

Consider `COc1cccc([C@@H]2Oc3ccc(OC)cc3/C(=N/O[C@@H](C)CN3CCCCc4nc(C)c(C)cc43)[C@@H]2O)c1`, for which the values for the Potency in test [5] and in test [6] were 1.58 µM (active) and 3.98 µM (active), respectively. For the same molecule, in [7], the activity change, positive = activation is -96.4% [at 11.4 µM] (inactive).

Take `C[C@]1(COc2ccc(N3CCC(Oc4ccc(OC(F)(F)F)cc4)CC3)cc2)Cn2cc([N+](=O)[O-])nc2O1`: in [1], the parasite growth, % of DMSO control was 81.7%. Moreover, the parasite growth remaining, % of DMSO control (lower = more inhibition) in test [2] amounted to 82%. Also, the parasite growth, % of control (lower = inhibition) in test [3] stood at 90.2%. This molecule also registered a growth, % of control in test [4] of 88.7%.

Take `CC(C)CO/N=C1/[C@H]2O[C@@H]2[C@@H](O)[C@H]2[C@H]1CCn1c(=O)n(-c3ccccc3)c(=O)n12`: the Potency entry in test [5] was “inactive”.

On to `COc1ccc(-c2ccc3c(n2)CCCN3C[C@H](O)CN2CCCc3nc(C)c(C)cc32)cc1`, for which the Potency in [5] was 3.98 µM (active).

In test [1], `CO[C@H]1C=CO[C@@]2(C)Oc3c(C)c(O)c4c(O)c(c(C=NN5CCN(C)CC5)c(O)c4c3C2=O)NC(=O)C(C)=CC=CC(C)[C@H](O)[C@@H](C)[C@@H](O)[C@@H](C)[C@@H](OC(C)=O)[C@H]1C` (stereo partly drawn) gave a parasite growth, % of DMSO control of 4.07%. The parasite growth remaining, % of DMSO control (lower = more inhibition) in [2] turned out to be 6.12%. Moreover, the parasite growth, % of control (lower = inhibition) in test [3] came out at 8.95%. For the same molecule, the growth, % of control in test [4] is 6.73%.

For `CCCNC(=O)OC[C@@H]1O[C@H](CCO/N=C(\C)CCN2CCc3nc(-c4ccccc4)c(-c4ccccc4)cc3C2)C=C[C@@H]1Oc1ccc(OC)cc1`, the Potency was 2 µM (active) in test [5] and 3.16 µM (active) in test [6]. Besides, in test [7], the activity change, positive = activation was -74.2% [at 11.4 µM] (inactive).

In the case of `COc1cccc([C@H]2Oc3ccc(OC)cc3/C(=N\O[C@@H](C)c3cn([C@H](CO)Cc4ccccc4)nn3)[C@@H]2O)c1`, the Potency in test [5] is 1.58 µM (active); in test [6], 3.16 µM (active) and 3.98 µM (active). In addition, the activity change, positive = activation in [7] is -102% [at 11.4 µM] (inactive) and -98.9% [at 11.4 µM] (inactive).

In turn, `COC1=C2C[C@H](C)C[C@H](OC)[C@@H](O)[C@@H](C)C=C(C)[C@H](OC(N)=O)[C@@H](OC)C=CC=C(C)C(=O)NC(=CC1=O)C2=O` returned a parasite growth, % of DMSO control in test [1] of 5.44%. Also, the parasite growth remaining, % of DMSO control (lower = more inhibition) in test [2] worked out at 7.35%. For the same molecule, the parasite growth, % of control (lower = inhibition) in test [3] was found to be 6.42%. Besides, in [4], the growth, % of control was 2.93%.

For the molecule `CC(=O)OC[C@@H]1O[C@@H](O/N=C2/C[C@@H](O)[C@@H](O)[C@@H]3[C@@H]4C(=O)N(C5CCCCC5)C(=O)[C@H]4CC[C@@H]23)[C@H](OC(C)=O)[C@H](OC(C)=O)[C@@H]1OC(C)=O`, the Potency entry in test [5] is “inactive”.

On to `COC(=O)NC(/C(C(=O)OC)=C(\C)NCc1ccccc1)c1cccc(F)c1` (stereo not drawn), for which, in [5], the Potency entry was “inactive”. Besides, the activity change, negative = inhibition in [6] was -19.8% [at 11.4 µM] (inactive).

`CN([C@@H](Cc1ccc(O[S+](=O)([O-])c2cccc3cnccc23)cc1)C(=O)N1CCN(C(=O)OCc2ccccc2)CC1)[S+](=O)([O-])c1cccc2cnccc12`: the parasite growth, % of DMSO control in test [1] was 4.76%. Moreover, in test [2], the parasite growth remaining, % of DMSO control (lower = more inhibition) is 6.72%. In addition, the parasite growth, % of control (lower = inhibition) in test [3] was 26.8%. In test [4], this molecule displayed a growth, % of control of 8.42%.

Consider `COc1ccc(OCC2CC3C(CCC(C)C3c3ccc(Br)cc3)C(=O)O2)cc1` (stereo not drawn), for which the Potency result in test [5] is “inactive”. In addition, the Potency in test [6] was 3.98 µM (active).

With `COC(=O)C1C(C)OC(=O)NC1c1ccccc1` (stereo not drawn), the Potency entry in test [5] was “inactive”. Besides, the activity change, negative = inhibition in [6] was -16.6% [at 11.4 µM] (inactive).
